Measurements: PubChem BioAssay (NCI)
Compounds without any hit were thinned out: in the full panel of roughly 83,000, 20% have a hit.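 Assay: single dose, 48 h. Readout: percent growth (0 = no net growth; negative = cell death). Active: <10.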 Values without a mark were called inactive. Active and inactive are the calls of the source.

Tests used:
Test in all cases: NCI-60 one-dose screen, 48 h (100 = growth as untreated, 0 = no growth, -100 = all killed)
Settings in all cases: 10 µM unless noted
[1] = test system: HCT-15 colon
[2] = test system: HT29 colon
[3] = test system: SNB-75 CNS
[4] = test system: SNB-19 CNS
[5] = test system: U251 CNS
[6] = test system: PC-3 prostate
[7] = test system: SK-MEL-5 melanoma
[8] = test system: UACC-62 melanoma
[9] = test system: LOX IMVI melanoma
[10] = test system: SK-MEL-28 melanoma
[11] = test system: SK-MEL-2 melanoma
[12] = test system: EKVX NSCLC
[13] = test system: SN12C renal
[14] = test system: UO-31 renal
[15] = test system: TK-10 renal
[16] = test system: ACHN renal
[17] = test system: A498 renal
[18] = test system: CAKI-1 renal
[19] = test system: CCRF-CEM leukemia
[20] = test system: MOLT-4 leukemia

Row | Structure (SMILES) | growth [1] | growth [2] | growth [3] | growth [4] | growth [5] | growth [6] | growth [7] | growth [8] | growth [9] | growth [10] | growth [11] | growth [12] | growth [13] | growth [14] | growth [15] | growth [16] | growth [17] | growth [18] | growth [19] | growth [20]
1 | CCCCCCCC(=O)OCC/C=C/C1OC1C1OC(=O)/C=C\C=C\C(=O)N(C(C)=O)C(=O)/C=C(/C)CCC2OC2C1OC(=O)NC(C)=O (stereo not drawn) | 84.1% | 50.8% | 79.3% | 179% | 69.8% | 84.5% | 67.5% | 68% | 54% | 87.1% | 89.8% | 83.5% | 63.2% | 69% | 37.5% | 29.2% | 90.7% |  |  | 
2 | CCCCC/C=C/C(C)=C/C1CC(C)C/C=C/CCC(O)C(OC(N)=O)CCC(C)CC(O)C(C)C(=O)O1 (stereo not drawn) | 89.8% | 96.9% | 98.9% | 183% | 82.1% | 73.7% | 61.4% | 82% | 73.9% | 85.7% | 92.6% | 91.9% | 97.2% | 64.3% | 100% | 73.1% | 71.7% |  |  | 
3 | CNC(=O)c1cncc(Cn2nc(C)c(NC(=O)c3ccc(COc4ccc(C(F)(F)F)cc4C)cc3)c2C)c1 | 74.7% | 56.5% | 77.7% | 56.6% | 63.7% | 53.9% | 7.09% (active) | 64.7% | 64.3% | 81.6% | 48.8% | 46.5% | 69.1% | 58.6% | 61.9% | 62% |  | 60% | 69% | 41.7%
4 | O=C1/C=C/[C@@H](O)[C@@H]2C[C@@H](O)C[C@H]2/C=C/CCC[C@H](CCc2cccc3ccccc23)O1 | 7.46% (active) | 3.87% (active) | 33% | 30.1% | 23.8% | 20.6% | -95.9% (active) | 11.9% | -55.9% (active) | 2.17% (active) | -9.52% (active) | 13.3% | 5.88% (active) | 4.61% (active) | -0.338% (active) | 6.35% (active) | -35.6% (active) |  | 7.69% (active) | -36.2% (active)
5 | COc1cccc(-c2nc3occn3c2-c2ccnc(NCCNS(=O)(=O)c3ccc(C(F)(F)F)cc3)n2)c1 | 80% | 85.1% | 87% | 98% | 101% | 77.6% | 82.5% | 66.5% | 93.3% | 108% | 98.2% | 84.3% | 88.6% | 66.1% | 116% | 80.9% |  | 64.3% | 92.1% | 75.3%
6 | COc1ccc(/C=C2\Oc3cc(OCCCCCN4CCCCC4)ccc3C2=O)cc1OC | 49.3% | -59.2% (active) | 81% | 91% | 87% | 79.2% | 66.7% | 96.2% | 63.2% | 99.4% | 92.4% | 78.7% | 86% | 73.8% | 82% | 100% |  | 94.3% | 15.2% | 70.2%
7 | COc1ccc2[nH]c(=O)c(CN3CCN(c4nccc(-c5ccc(Cl)cc5)n4)CC3)cc2c1 | 91.8% | 78.2% | 99.9% | 78.8% | 81.2% | 73.6% | 94.6% | 94.4% | 99.6% | 95.8% | 93.1% | 96.4% | 88.8% | 80.7% | 104% | 81.9% |  | 86.7% | 85.1% | 75.5%
8 | Cc1ccc(-n2nc3c(c(C#N)c2=O)CC(c2ccccc2[N+](=O)[O-])C([N+](=O)[O-])=C3O)cc1 (stereo not drawn) | 84.1% | 113% | 80.1% | 92.3% | 91.3% | 88.3% | 87.5% | 78.3% | 82.9% | 98.4% | 98.8% | 77.1% | 91.8% | 61.8% | 115% | 86.4% | 95.9% |  | 88.2% | 87.6%
9 | O=C(/C=C(/C=C/c1csc2ccccc12)OB(F)F)/C=C/c1csc2ccccc12 | 11.4% | 15.7% | 16.5% | 48.2% | 17.1% | 20.3% | 31.5% | 6.2% (active) | -3.05% (active) | 4.8% (active) | 73.1% | 23.7% | -9.88% (active) | -5.1% (active) | 23.7% | 7.13% (active) |  | 10.1% | -20.5% (active) | -18.6% (active)
10 | COC(=O)C1=C(C(=O)ON)[C@@H]2C=C[C@@]1([C@@H](Cc1ccccc1)Nc1ccccc1)O2 | -47.6% (active) | 57.7% | 108% | 104% | 92.2% | 101% | 101% | 90% | 77.7% | 73.3% | 94% | 97.7% | 81.5% | 71.1% | -23.4% (active) | -95.5% (active) |  | 86% | -13.5% (active) | 7.55% (active)
11 | CCOC(=O)c1cc(C(=O)c2ccc(OC)c(OC)c2)n2c1ccc1ccccc12 | 84.5% | 103% | 48.5% | 94% | 96.2% | 81.7% | 89.8% | 74.3% | 85.1% | 106% | 104% | 76.1% | 83.7% | 58.4% | 154% | 91% | 97.1% |  | 94% | 89.6%
12 | Nc1n[nH]c2cccc(C#Cc3cccc(C(=O)Nc4cccc(C(F)(F)F)c4)c3)c12 | 64.8% | 38.8% | 77.9% | 104% | 72.8% | 72.3% | 53.8% | 42.7% | 38% | 53.5% | 33.8% | 89.7% | 67.3% | 37.2% | 97.5% | 54.7% |  | 68.4% | 32.1% | 39.2%
13 | C=C(C)[C@@H]1CC[C@]2(C(=O)N3CCN(C)CC3)CC[C@]3(C)[C@H](CC[C@@H]4[C@@]5(C)CC[C@H](OCCC#N)C(C)(C)[C@@H]5CC[C@]43C)[C@@H]12 | 90.6% | 27.6% | 99.5% | 95.9% | 43.9% | 72.2% | 94.8% | 110% | 53.5% | 112% | 97.7% | 101% | 90.7% | 81.8% | 106% | 103% |  | 99.8% | 23% | 59.7%
14 | C=C1C(=O)O[C@H]2[C@H]1CC/C(COC(=O)NCc1c[nH]c3ccc(F)cc13)=C\CC[C@@]1(C)O[C@@H]21 | -63.9% (active) | -50.2% (active) | 26.4% | 39.5% | 18.7% | 32% | -14.9% (active) | -75.1% (active) | -83.4% (active) | -62.5% (active) | 28.6% | 10.6% | -64.4% (active) | -99.5% (active) | -15.1% (active) | -84.1% (active) |  |  | -8.32% (active) | 
15 | C/C(=N\Nc1cc(C)nc2ccc(Br)cc12)c1ccc([N+](=O)[O-])cc1 | 21.7% | 37.3% | 105% | 75.7% | 20% | 74.8% | 92.3% | 89.6% | -29.9% (active) | 99.2% | 93.1% | 78.2% | 60.2% | 64.4% | 115% | 42.5% |  | 84.6% | 13.5% | 53.1%
16 | NC(=O)Nc1ccc(-n2cnc3cc(-c4ccc(O)cc4)ccc32)cc1 | 97.8% | -7.1% (active) | 102% | 98.7% | 83.4% | 96% | 85.9% | 108% | 104% | 100% | 116% | 112% | 94% | 87.2% | 121% | 92% |  | 95.2% | 94.5% | 84.9%
